What all share (set-up): scale not given: direction of the effect not stated beside the values
Test [1] deals with Protein translocase subunit SecA (Escherichia coli (strain K12)) (UniProt P10408). The test can be described thus: Assay to Identify E. coli SecA ATPase Inhibitors. As to conditions: 30 µM. Format: functional.
The target in test [2] is T1, Ubiquitin-activating enzyme e1, putative (Leishmania donovani (strain BPK282A1)) (UniProt E9BSI1).
T1 sequence (whole entry): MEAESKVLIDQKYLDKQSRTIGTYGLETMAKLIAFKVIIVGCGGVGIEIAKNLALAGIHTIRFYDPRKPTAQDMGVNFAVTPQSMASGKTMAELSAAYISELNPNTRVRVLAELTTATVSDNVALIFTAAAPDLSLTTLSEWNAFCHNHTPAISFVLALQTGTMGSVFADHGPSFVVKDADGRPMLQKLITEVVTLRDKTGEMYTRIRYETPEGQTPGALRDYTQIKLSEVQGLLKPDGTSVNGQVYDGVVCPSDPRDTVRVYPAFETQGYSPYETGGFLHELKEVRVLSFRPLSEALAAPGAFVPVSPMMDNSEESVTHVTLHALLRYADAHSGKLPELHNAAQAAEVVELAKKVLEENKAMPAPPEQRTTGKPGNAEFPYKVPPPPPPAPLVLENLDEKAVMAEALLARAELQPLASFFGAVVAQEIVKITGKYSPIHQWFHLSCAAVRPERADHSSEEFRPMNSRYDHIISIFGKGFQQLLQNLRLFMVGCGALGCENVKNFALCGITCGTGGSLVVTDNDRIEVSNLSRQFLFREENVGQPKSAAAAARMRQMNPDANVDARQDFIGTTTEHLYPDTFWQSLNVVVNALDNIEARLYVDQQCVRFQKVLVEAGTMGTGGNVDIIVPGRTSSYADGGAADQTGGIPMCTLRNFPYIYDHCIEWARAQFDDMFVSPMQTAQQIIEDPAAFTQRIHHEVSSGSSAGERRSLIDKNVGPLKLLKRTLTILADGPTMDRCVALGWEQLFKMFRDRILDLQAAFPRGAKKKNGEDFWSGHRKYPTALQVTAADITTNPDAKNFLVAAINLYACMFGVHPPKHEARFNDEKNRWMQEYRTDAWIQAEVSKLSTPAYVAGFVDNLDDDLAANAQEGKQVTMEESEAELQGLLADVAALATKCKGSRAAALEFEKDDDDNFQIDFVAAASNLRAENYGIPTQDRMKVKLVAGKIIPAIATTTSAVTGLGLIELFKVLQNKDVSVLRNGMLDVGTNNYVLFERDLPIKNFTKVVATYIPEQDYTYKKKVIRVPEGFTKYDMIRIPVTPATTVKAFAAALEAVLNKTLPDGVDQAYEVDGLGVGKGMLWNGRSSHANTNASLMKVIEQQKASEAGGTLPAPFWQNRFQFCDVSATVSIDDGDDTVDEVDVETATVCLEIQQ
The test can be described thus: Leishmania donovani Ubiquitin Activating Enzyme (LdE1). The class given is functional. The note with it: 30 µM.

Test [3] has as its target AMP-activated protein kinase, AMPK (Homo sapiens) (UniProt P54646+O43741+P54619+Q9UGJ0+Q9Y478+Q13131+Q9UGI9). As to the kind of experiment: AMP-dependent Kinase enzyme assay. An in vitro enzyme assay that detects ADP turnover that is directly proportional to AMPK activity. This uses naive AMPK that is activated during the assay with MK-8722. Format: functional. The note with it: 30 µM.

The target in test [4] is Sialic acid-binding Ig-like lectin 9 (Homo sapiens) (UniProt Q9Y336). The test can be described thus: Hs-Siglec9 ALPHAscreen SOP 20170721. The note with it: 10 µM.
Sialic acid-binding Ig-like lectin 9 (Homo sapiens), sequence (Q9Y336 whole entry): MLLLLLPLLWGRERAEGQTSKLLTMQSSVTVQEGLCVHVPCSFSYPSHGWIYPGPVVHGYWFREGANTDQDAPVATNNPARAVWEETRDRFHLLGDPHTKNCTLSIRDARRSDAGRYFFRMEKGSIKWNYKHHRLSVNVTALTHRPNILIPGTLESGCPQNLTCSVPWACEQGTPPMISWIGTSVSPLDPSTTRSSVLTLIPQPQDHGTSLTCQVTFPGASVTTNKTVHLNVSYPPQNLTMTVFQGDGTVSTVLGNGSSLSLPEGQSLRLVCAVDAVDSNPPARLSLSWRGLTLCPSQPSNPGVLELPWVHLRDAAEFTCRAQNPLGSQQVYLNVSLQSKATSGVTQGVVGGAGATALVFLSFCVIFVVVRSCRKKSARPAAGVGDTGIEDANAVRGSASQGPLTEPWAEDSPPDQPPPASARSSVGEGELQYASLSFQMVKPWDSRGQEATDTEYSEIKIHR
A further test relates to Trypanosoma cruzi. The test can be described thus: Trypanosoma cruzi phosphomannomutase and mannose-1-phosphate guanylyltransferase assay. Format: functional. As to conditions: 10 µM.
In test [5] the target is T2, Arginase-2, mitochondrial (Homo sapiens) (UniProt P78540).
T2 sequence (whole entry): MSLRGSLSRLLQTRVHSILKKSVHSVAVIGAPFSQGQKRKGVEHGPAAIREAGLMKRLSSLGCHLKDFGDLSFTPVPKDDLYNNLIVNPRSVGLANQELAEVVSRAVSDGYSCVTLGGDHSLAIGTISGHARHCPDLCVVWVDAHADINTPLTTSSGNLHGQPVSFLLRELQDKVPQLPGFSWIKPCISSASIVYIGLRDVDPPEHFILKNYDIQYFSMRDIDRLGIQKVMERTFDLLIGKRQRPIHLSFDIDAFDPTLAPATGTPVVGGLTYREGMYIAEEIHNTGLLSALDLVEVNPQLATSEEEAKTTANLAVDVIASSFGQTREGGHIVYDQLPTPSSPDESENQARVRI
As to the kind of experiment: in vitro enzyme assay to detect the production of urea directly proportional to the activity of Arginase II. Also: in the data most compounds retested in dose-response had high values. As to conditions: 33.3 µM. Format: functional.

For test [6], the target named is T3, Proteasome subunit beta (Trypanosoma cruzi) (UniProt O96673).
T3 sequence (whole entry): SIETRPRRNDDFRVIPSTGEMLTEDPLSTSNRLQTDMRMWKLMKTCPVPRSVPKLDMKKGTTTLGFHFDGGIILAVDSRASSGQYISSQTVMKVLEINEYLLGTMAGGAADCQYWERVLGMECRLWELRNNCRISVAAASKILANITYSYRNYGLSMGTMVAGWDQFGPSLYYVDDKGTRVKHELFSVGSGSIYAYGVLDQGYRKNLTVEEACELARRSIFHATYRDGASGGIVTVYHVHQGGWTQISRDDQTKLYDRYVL
The test can be described thus: Trypanosoma cruzi proteasome chymotrypsin-like activity (TcProtChymo) assay. Also: in the data most compounds retested in dose-response had high values. As to conditions: 9.37 µM. Format: functional.

The species entered for the next test is Homo sapiens. As to the kind of experiment: To identify inhibition of the IFN signalling (Jak-Stat) pathway via expression of an eGFP reporter gene under the control of an IFN-stimulated response element (ISRE) containing MxA promoter. The class given is functional. As to conditions: 30 µM.
For test [7], the target named is T4, Tyrosyl-tRNA synthetase, putative (Trypanosoma cruzi (strain CL Brener)) (UniProt Q4DSP6).
T4 sequence (whole entry): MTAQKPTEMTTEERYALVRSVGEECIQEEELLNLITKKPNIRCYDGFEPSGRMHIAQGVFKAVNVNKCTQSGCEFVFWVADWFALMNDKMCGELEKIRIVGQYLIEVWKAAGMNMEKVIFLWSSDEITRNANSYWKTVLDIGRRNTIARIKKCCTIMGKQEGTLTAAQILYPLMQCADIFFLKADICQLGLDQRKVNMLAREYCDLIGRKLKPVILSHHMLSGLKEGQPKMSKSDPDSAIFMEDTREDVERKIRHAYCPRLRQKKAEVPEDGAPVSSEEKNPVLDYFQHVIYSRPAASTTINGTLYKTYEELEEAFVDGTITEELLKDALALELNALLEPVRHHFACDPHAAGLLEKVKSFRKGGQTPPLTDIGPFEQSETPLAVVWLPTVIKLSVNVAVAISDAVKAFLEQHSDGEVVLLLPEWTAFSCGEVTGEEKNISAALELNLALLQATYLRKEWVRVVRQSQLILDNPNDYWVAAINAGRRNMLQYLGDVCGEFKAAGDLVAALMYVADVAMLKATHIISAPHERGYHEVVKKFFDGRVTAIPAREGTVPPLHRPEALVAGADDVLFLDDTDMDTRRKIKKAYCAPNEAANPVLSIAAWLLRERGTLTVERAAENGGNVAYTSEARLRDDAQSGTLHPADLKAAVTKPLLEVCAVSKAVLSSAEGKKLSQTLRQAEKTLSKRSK
As to the kind of experiment: Trypanosoma cruzi tyrosyl tRNA synthetase (TcYRS) _High Tyrosine SOP. Also: in the data most compounds retested in dose-response had high values. The class given is functional. As to conditions: 30 µM.

The target of test [8] is T4, Tyrosyl-tRNA synthetase, putative (Trypanosoma cruzi (strain CL Brener)). As to the kind of experiment: Trypanosoma cruzi tyrosyl tRNA synthetase (TcYRS) SOP. The class given is functional. As to conditions: 30 µM.
The target of test [9] is Chromo domain-containing protein 1 (Saccharomyces cerevisiae (strain ATCC 204508 / S288c) (Baker's yeast)) (UniProt P32657). As to the kind of experiment: ScCHD-1 Enzyme Inhibition Assay. Also: in the data most compounds retested in dose-response had high values. The class given is functional. The note with it: 30 µM.
Chromo domain-containing protein 1 (Saccharomyces cerevisiae (strain ATCC 204508 / S288c) (Baker's yeast)), sequence (P32657 whole entry, the tested form may be a part): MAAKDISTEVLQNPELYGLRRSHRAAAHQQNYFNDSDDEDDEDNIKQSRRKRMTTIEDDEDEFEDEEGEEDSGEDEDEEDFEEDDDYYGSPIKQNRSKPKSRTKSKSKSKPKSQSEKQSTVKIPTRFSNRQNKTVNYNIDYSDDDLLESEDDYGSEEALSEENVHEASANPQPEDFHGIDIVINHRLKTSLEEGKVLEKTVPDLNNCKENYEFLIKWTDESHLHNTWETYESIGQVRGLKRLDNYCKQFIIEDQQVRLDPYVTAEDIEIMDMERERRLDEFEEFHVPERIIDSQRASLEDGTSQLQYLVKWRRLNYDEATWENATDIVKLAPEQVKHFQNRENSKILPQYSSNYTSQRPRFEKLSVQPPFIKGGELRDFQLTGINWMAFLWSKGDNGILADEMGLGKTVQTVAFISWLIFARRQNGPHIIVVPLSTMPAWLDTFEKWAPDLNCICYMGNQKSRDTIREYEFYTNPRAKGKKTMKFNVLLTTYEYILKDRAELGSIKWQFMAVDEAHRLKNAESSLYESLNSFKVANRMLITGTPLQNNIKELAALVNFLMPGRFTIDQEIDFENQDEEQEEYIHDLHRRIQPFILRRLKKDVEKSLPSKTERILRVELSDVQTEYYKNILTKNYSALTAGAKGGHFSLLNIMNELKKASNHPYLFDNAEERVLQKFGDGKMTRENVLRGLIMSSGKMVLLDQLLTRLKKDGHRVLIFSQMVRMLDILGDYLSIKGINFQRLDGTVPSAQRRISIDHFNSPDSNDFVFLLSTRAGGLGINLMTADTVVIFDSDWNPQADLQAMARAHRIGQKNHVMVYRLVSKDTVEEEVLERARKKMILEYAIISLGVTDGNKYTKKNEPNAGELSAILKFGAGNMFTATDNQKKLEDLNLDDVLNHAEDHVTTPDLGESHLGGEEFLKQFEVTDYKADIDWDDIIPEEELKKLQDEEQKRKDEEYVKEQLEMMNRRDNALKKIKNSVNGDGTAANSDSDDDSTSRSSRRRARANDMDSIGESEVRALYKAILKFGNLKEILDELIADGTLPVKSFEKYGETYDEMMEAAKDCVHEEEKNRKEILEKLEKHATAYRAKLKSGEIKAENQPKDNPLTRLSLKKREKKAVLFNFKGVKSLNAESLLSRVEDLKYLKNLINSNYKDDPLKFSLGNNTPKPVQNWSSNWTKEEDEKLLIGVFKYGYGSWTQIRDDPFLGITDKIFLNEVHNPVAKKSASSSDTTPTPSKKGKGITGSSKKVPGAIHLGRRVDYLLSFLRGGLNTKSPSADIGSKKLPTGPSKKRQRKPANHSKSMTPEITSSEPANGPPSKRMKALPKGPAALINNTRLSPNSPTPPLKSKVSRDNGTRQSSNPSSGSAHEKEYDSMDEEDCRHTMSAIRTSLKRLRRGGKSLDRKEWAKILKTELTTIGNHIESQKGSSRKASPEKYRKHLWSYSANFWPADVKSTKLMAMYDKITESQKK

For some of these results: Entries with a potency or affinity are not part of this list.

Protein translocase subunit SecA (Escherichia coli (strain K12)), sequence (P10408 whole entry): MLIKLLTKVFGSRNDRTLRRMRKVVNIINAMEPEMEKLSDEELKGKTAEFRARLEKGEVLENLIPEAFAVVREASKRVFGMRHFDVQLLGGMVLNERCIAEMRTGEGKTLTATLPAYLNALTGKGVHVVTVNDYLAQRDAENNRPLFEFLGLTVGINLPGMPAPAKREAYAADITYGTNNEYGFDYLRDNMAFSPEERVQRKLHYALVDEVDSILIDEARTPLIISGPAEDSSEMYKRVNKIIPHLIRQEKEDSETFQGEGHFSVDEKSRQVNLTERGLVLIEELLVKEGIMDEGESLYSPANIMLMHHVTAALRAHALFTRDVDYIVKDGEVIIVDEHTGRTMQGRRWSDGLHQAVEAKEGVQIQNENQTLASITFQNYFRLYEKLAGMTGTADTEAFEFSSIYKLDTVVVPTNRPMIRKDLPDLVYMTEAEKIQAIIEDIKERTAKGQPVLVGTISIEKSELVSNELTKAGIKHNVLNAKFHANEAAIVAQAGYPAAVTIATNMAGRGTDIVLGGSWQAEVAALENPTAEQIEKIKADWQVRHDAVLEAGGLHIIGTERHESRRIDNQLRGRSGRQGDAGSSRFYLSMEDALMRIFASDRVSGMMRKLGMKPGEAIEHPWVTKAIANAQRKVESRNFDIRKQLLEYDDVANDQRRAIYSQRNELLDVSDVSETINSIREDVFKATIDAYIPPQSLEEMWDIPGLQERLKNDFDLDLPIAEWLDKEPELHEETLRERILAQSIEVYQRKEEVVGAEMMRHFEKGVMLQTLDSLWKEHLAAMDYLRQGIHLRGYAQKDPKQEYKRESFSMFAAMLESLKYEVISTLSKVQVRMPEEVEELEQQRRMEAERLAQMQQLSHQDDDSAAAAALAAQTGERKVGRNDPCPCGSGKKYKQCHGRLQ

With `Cn1cc(C2CCCN2C(=O)Cc2n[nH]c3ccccc23)cn1` (stereo not drawn), the Percent Effect was -3.26% in test [1]; 22.8% in [2]; 4.87% in test [3]; -9.88% in test [4]; 6.33% in the test with Trypanosoma cruzi; 0.76% in test [5]. Further, the Percent Effect is 13% in test [6]; 7.84% in the test filed under Homo sapiens; 6.4% in [7]; 21.5% in test [8]; -11.7% in test [9].
With `CCc1csc(C2CCCN(C(=O)c3ccc(OC)nn3)C2)n1` (stereo not drawn), the Percent Effect in test [1] was -6.61%; in [2], 7.79%; in test [3] it was -35.3%; in test [4] it was 12.8%; with Trypanosoma cruzi it was 0.187%; in test [5], -0.356%. Besides, the Percent Effect in test [6] was 4.73%; in the test listed under Homo sapiens, 14.5%; in test [7], 7.77%; in test [8], 14.6%; in test [9], -7.71%.
As to `Cn1cc(N2CC3(CCN(S(=O)(=O)C4CC4)C3)CC2=O)cn1` (stereo not drawn), the Percent Effect is -2.73% in test [1]; 18.7% in [2]; -7.51% in [3]; -0.00481% in test [4]; 3.09% with Trypanosoma cruzi; -11.3% in test [5]. Besides, the Percent Effect in test [6] was 10.6%; in the test listed under Homo sapiens, -1.37%; in test [7], 7.29%; in test [8] it was 27.5%; in test [9], -13.5%.
As for `COc1c(CNCCNC(=O)c2ccco2)c(C)nn1C`, the Percent Effect in test [1] is -4.26%; in test [2], 2.7%; in test [3], -4.46%; in test [4], 0.652%; in the test on Trypanosoma cruzi, -1.39%; in test [5] it was -0.185%. The Percent Effect in [6] came out at 4.31%; in the test filed under Homo sapiens, 11.3%; in [7], 3.96%; in test [8], 11%; in test [9], 0.206%.
As to `O=c1nc(CNc2ccccc2)[nH]n1Cc1ccccc1`, the Percent Effect is -3.5% in test [1]; 7.89% in [2]; 10.7% in [3]; 0.216% in test [4]; -4.58% with Trypanosoma cruzi; -1.18% in [5]. The Percent Effect in test [6] was 19.5%; in the test filed under Homo sapiens it was 3.25%; in test [7], 9.57%; in [8], 13%; in [9] it was -4.75%.
`C[C@H](O)CNC(=O)c1cnc(-c2ccccc2)nc1O`: the Percent Effect in test [1] is -3.97%; in test [2], 10.8%; in test [3], -6.61%; in test [4], 24.9%; in the test on Trypanosoma cruzi it was 4.83%; in test [5], 19.1%. In addition, the Percent Effect in test [6] was 11.7%; in the test listed under Homo sapiens, -5.82%; in [7], 2.65%; in test [8] it was 17.1%; in test [9] it was -9.28%.
Consider `CC(C)c1n[nH]c(C2CN(C(=O)c3cccc4cn[nH]c34)CCO2)n1` (stereo not drawn), for which the Percent Effect in [1] is -1.73%; in [2], 7.89%; in test [3] it was 4.13%; in test [4], 11.6%; in the test on Trypanosoma cruzi it was 2.33%; in test [5] it was 1.8%. For the same compound, the Percent Effect in test [6] is 4.32%; in the test filed under Homo sapiens it was 4.21%; in [7], 2.46%; in test [8], 6.17%; in test [9], -0.736%.
In the case of `CC(C)c1noc(C(C)N2CCN(Cc3ccsc3)CC2)n1` (stereo not drawn), the Percent Effect in test [1] was -4.95%; in [2] it was 7.89%; in test [3], -4.06%; in test [4], -4.87%; in the test with Trypanosoma cruzi, -3.46%; in [5] it was 3.6%. Moreover, the Percent Effect in [6] is -2.45%; in the test filed under Homo sapiens, -18.3%; in [7], 4.43%; in test [8], 3.7%; in test [9], 4.12%.

For the origin of these results see ChEMBL document CHEMBL3988442, “University of Dundee, Small-Polar-MMV Screening Library” (2021).
